Compound activity (PubChem BioAssay)
Most compounds without a hit are left out; they make up all but 1.1% or so of the library.
OPRM1-OPRD1 inv: inverse agonists of MOR-DOR heterodimerization, primary screen, cell-based, luminescence. Mu-type opioid receptor (Homo sapiens) + Delta-type opioid receptor (Homo sapiens), …. cell-based MOR-DOR heterodimer luminescence, inverse agonism. inhibition, % at 9.3 µM. 340,000 compounds, 0.21% hits. AID 504357, 2011; in the data active = inhibition above about 22%, passing the limit was not always enough
HTR5A inv ctr: HTR5A inverse agonists in luminescence cell assay, primary screen, counter-screen for OPRM1-OPRD1 heterodimer inverse agonist project, full-deck HTS; 5-hydroxytryptamine receptor 5A (Homo sapiens), P47898; HTR5A cell line, inverse agonism; inhibition, % at 9.3 µM; 340,000 compounds, 0.083% hits; in the data active = inhibition mostly above about 23%, no sharp cut-off; inactive = mostly below about 18%
HTR5A ag ctr: HTR5A agonists in luminescence cell assay, primary screen, counter-screen for OPRM1-OPRD1 heterodimer agonist project, full-deck HTS; cell-based; activation, % at 9.3 µM; 5-hydroxytryptamine receptor 5A (Homo sapiens), P47898; 340,000 compounds, 0.61% hits; in the data active = activation mostly above about 9.5%, no sharp cut-off; inactive = mostly below about 7.6%
MOR-DOR ag: agonists of OPRM1-OPRD1 heterodimerization, primary screen, cell-based, luminescence; Mu-type opioid receptor (Homo sapiens) + Delta-type opioid receptor (Homo sapiens), …; 340,000 compounds, 0.3% hits; activation, % at 9.3 µM; AID 504326, 2011; cells; in the data active = activation above about 18%
Of the large screens only hits and unclear results are named; the others gave an inactive call.

CCCOc1ccc(C(=O)CCC(=O)NNC(=O)c2cccs2)cc1	none
Cc1sc2ncnc(NCC(c3ccccc3)N(C)C)c2c1C (stereo not drawn)	none
NC(=O)CN1CCN(c2cccc(Cl)c2)CC1	HTR5A ag ctr 13.6
O=C(O)c1ccc(N=N/C(=N\Nc2ccc(C(=O)O)cc2)c2ccccc2)cc1	OPRM1-OPRD1 inv 31, HTR5A inv ctr 35
COc1ccc(C(CNC(=O)C(=O)NC2CCCC2)N2CCN(C)CC2)cc1 (stereo not drawn)	none
Cc1cccc(C(=O)O/N=C2\CCCc3ccccc32)c1	HTR5A ag ctr 13
Cc1cc(C)c(CN2CCN(C(=O)Cn3cnc(C(=O)Nc4ccc(C)c(C)c4)n3)CC2)c(C)c1	HTR5A ag ctr 8.5
NC(=O)C1=CC2C3C=CC2(O)C(=O)OC3O1 (stereo not drawn)	none
CCOc1ccccc1N1CCN(S(=O)(=O)c2ccc(F)c(F)c2)CC1	none
Cc1ccc(-c2nnc(N3CCN(c4ccccn4)CC3)c3ccccc23)cc1	HTR5A ag ctr 13
COc1ccc(CN2C(=O)C(C)Nc3ncnc(N4CCN(c5ccccc5)CC4)c32)cc1 (stereo not drawn)	OPRM1-OPRD1 inv 50, HTR5A inv ctr 42
Oc1cccc(C(O)CNCc2ccc(OCc3ccc(Cl)cc3Cl)cc2)c1 (stereo not drawn)	HTR5A ag ctr 12
O=C(COC(=O)c1cccnc1Cl)Nc1cccc(S(=O)(=O)N2CCOCC2)c1	HTR5A ag ctr 12
COc1ccc(C(=O)NCC(=O)NCC(c2ccco2)N(C)C)cc1OC (stereo not drawn)	none
COc1ccc(NS(=O)(=O)c2cccc(C(=O)NCC(c3ccccc3OC)N3CCCC3)c2)cc1 (stereo not drawn)	none
CCCOc1ccc(C(=O)NNC(=S)NC(=O)c2cc(-c3ccc(Cl)cc3)nc3ccccc23)cc1	OPRM1-OPRD1 inv 61, HTR5A inv ctr 75
Cc1ccc2nc(NC(=O)CS(=O)(=O)Cc3ccccc3)sc2c1	none
Cc1cccc(C(=O)NC(=S)Nc2ccc(Cc3ccncc3)cc2)c1	HTR5A ag ctr 12.3
CCOC(=O)CC1(C)NC(C(=O)O)C(C)(C)S1 (stereo not drawn)	none
Cc1cc(C)c(C)c(S(=O)(=O)N2CCN(C(=O)CNC(=O)c3ccco3)CC2)c1C	HTR5A ag ctr 14
COc1ccc(CC(=O)Nc2ccc(-c3cn4cccc(C)c4n3)cc2)cc1OC	none
Cc1cc(C)c(C)c(S(=O)(=O)N2CCC(C(=O)N(C)Cc3nc4ccccc4c(=O)[nH]3)CC2)c1C	none
C[C@H](C[C@H](O)[C@H]1OC1(C)C)C1=C2C[C@H](O)C3[C@@]4(C)CCC(=O)C(C)(C)C4CC[C@]3(C)[C@@]2(C)CC1 (stereo partly drawn)	none
O=C(O)c1cccc(N2C(=O)C3CC=CCC3C2=O)c1 (stereo not drawn)	none
CC(C)C(NS(=O)(=O)c1ccccc1F)C(=O)OCC(=O)NCc1ccco1 (stereo not drawn)	none
O=S(=O)(Cc1ccc(Cl)cc1)NCc1ccc2c(c1)OCO2	none
O=C(CN(C(=O)c1ccco1)c1cccc(F)c1)NCc1ccc(F)cc1	HTR5A ag ctr 11.5
CCOc1ccc(NC(=S)NC(=O)c2cncc(Br)c2)cc1	none
Cc1ccc(NC(=O)COC(=O)c2ccco2)cc1S(=O)(=O)N1CCOCC1	none
COc1cc(C(=O)ON=C2C3CC4CC(C3)CC2C4)cc(OC)c1OC	HTR5A ag ctr 12
Cc1ccc(S(=O)(=O)Nc2nc(C)c(C(=O)Nc3ccccc3)s2)cc1	none
CC(=O)Nc1ccc(CCCCc2ccc(NC(C)=O)cc2)cc1	none
CC1(C)COCN1C(=O)c1ccc(C#N)cc1	none
c1ccc2c(c1)Oc1ccccc1S2	HTR5A ag ctr 12.5
COc1cc2sc(NC(=O)c3ccco3)nc2cc1Cl	HTR5A ag ctr 9.9
COc1ccc(NC(=O)CCC(=O)Nc2nnc(C(C)C)s2)cc1Cl	HTR5A ag ctr 12.0
COc1cc(NC(=O)c2ccccc2)c(OC)cc1NC(=O)CN1C(=O)NC2(CCCCC2C)C1=O (stereo not drawn)	none
CCOC(=O)c1nnn(CC(=O)N2N=C(c3ccccc3)CC2c2ccccc2)c1C(=O)OCC (stereo not drawn)	none
CC(=O)Nc1ccc(N(C(=O)c2ccco2)C(C(=O)NC2CCCC2)c2ccncc2)cc1 (stereo not drawn)	none
CC(C)CC(C(=O)N1CCOCC1)N1Cc2ccccc2C1=O (stereo not drawn)	HTR5A ag ctr 12
Cc1ccc(NC(=O)CN2CCN(c3ccccn3)CC2)cc1S(=O)(=O)N(C)C	HTR5A ag ctr 9.4
COC(=O)[C@@H]1[C@@H](C#N)C2(c3ccccc3-c3ccccc32)N(c2ccc(Cl)cc2)N1C#N	HTR5A ag ctr 8.7
Cc1ccc(OC(=O)c2cccc([N+](=O)[O-])c2)c(-n2nc3ccccc3n2)c1	none
COC1=C(c2ccccc2)C(=O)c2ccccc2C1=O	none
COc1ccccc1N1CCN(C(=O)c2cc3c(s2)CCCCC3)CC1	HTR5A ag ctr 10.2
O=C(COC(=O)C1CCCCC1)Nc1cccc(F)c1	none
CN1CCc2c(sc(NC(=O)Cc3ccccc3)c2C(N)=O)C1	none
CC1(C)CC(NC(=O)c2ccc(Cl)c(Cl)c2)CC(C)(C)N1	none
Cc1cc(-c2ccccc2)nc(N/N=C/c2cccnc2)n1	HTR5A ag ctr 11
Cc1cc(=O)c(C(=O)O)nn1-c1cccc(C(F)(F)F)c1	none
COc1cc(NC(=O)c2ccccc2)c(OC)cc1NC(=O)Cc1ccc(C)cc1	HTR5A ag ctr 9.6
O=S(=O)(CCN1CCOCC1)c1ccccc1	none
Cc1ccc([C@H]2C(C(=O)O)=CC[C@@H](c3cccs3)N2S(=O)(=O)c2ccc(C)cc2)cc1	none
CCOCCCNc1nc2c(C)cccn2c(=O)c1/C=C1\SC(=S)N(C(C)CC)C1=O (stereo not drawn)	MOR-DOR ag 18.2
Cc1ccc(C(=O)NN2C(=O)/C(=C/c3cn(C)c4ccccc34)SC2=S)cc1	none
C[C@H](CO)N1C[C@H](C)[C@@H](CN(C)Cc2ccc(Cl)c(Cl)c2)Oc2c(NS(=O)(=O)c3cccs3)cccc2C1=O	none
CC(C)Oc1ccccc1-c1nc(SCC(=O)O)n[nH]1	HTR5A ag ctr 12.3
CC(=O)c1ccc(OC(=O)CCc2ccccc2)cc1	none
CCC(CC)C(=O)c1c[nH]c(C(=O)NCc2ccccn2)c1	HTR5A ag ctr 9.1
Cc1cc(C)c2sc(N(CCCN(C)C)C(=O)c3ccc(S(=O)(=O)N4CCc5ccccc5C4)cc3)nc2c1	HTR5A ag ctr 33, MOR-DOR ag 29
CNCCCCOc1ccccc1-c1ccccc1	HTR5A ag ctr 9.9
CC(C)(C)OC(=O)N1CCC[C@H]1C(=O)Nc1ccc(Br)cc1	none
Cc1ccc(N2CC(C(=O)N3CCOCC3)CC2=O)cc1Cl (stereo not drawn)	none
CCCCOC(=O)Nc1ccc(N2CCCCC2)cc1	HTR5A ag ctr 9.6
